# Shn3 3UTR inh – inhibitors of Schnurri-3 3'UTR reporter in osteoblasts; 360,000 compounds, 0.52% hits; Clone20 osteoblast Shn3 3'UTR firefly luciferase, 24 h; inhibition, % at 12.5 µM;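 active = mean inhibition of at least 75% with every replicate also reaching 75%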;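 note: 0% = median of neutral control wells and 100% = pilot-screen positive control compound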
# CF NFkB block – inhibitors of cystic fibrosis induced NF-kB; KKLEB NF-kB-GFP reporter, PAF-induced, GFP fluorescence overnight; inhibition, % at 5 µM; 360,000 compounds, 0.86% hits; AID 588850;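 active = at least 50% inhibition at 5 µM, scaled per plate between neutral and stimulator controls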;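 note: PAF is a Pseudomonas aeruginosa culture filtrate used as stimulus; plate controls were PAF-stimulated DMSO wells for no effect and unstimulated DMSO wells for full effect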
# HIF-2a inh – HIF-2a inhibition; 786-0 RCC cells HIF-2a reporter, luciferase luminescence, overnight; inhibition, % at 18.8 µM; 360,000 compounds, 0.72% hits; AID 624352;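 active = inhibition of the luminescence signal of 40% or more relative to plate controls, in a single-dose primary screen at 18.75 µM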
# Peg3 promoter – reduces Peg3 promoter-driven luciferase expression in HeLa | inhibition, % at 20 µM | 360,000 compounds, 1.7% hits | HeLa PEG-Prom luciferase reporter, luminescence, overnight;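 active = inhibition of at least 50% at 20 µM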
# TRPM1 prom inh – inhibitors of MITF-driven TRPM1 promoter in melanoma cells | SK-MEL-5 TRPM1 promoter luciferase, 24 h | inhibition, % at 12.5 µM | 330,000 compounds, 0.83% hits | AID 488899;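 active = mean inhibition across replicates of 60% or more, whatever share of single replicates reaches that level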
# KKLEB cytotox – counter-screen for CF NF-kB inhibitors: cytotoxicity. activity change (cytotoxicity), % at 5 µM. AID 602141. KKLEB CF airway cells viability, ATPlite luminescence, overnight; stronger effect = lower value; cells stimulated with P. aeruginosa culture filtrate. 360,000 compounds, 0.36% hits;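 active = corrected activity change at or below -50% at 5 µM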
# * = called active by the depositor; ? = inconclusive; . = not tested or not shown. The list is not random: actives were taken first. Their share in the collection is about 2.8%.
SMILES,Shn3 3UTR inh,CF NFkB block,HIF-2a inh,Peg3 promoter,TRPM1 prom inh,KKLEB cytotox
CNC[C@@H](C)NC[C@@H](Cc1ccccc1)NCCc1ccccc1,17,-3,4,-1,-18,-25
CCn1nc(C)c(CN2CCC(Oc3ccc(C(=O)N4CCCC4)cc3)CC2)c1C,20,-12,3,-6,3,4
O=c1[nH]c(C2CCN(S(=O)(=O)c3ccc(F)cc3)CC2)nc2c1nnn2Cc1ccc2c(c1)OCCO2,5,35,8,25,12,11
COC1=C(Nc2ccccc2)C(=O)c2ccccc2C1=O,-17,50*,-51,-44,59,-7
COc1ccc(C(CNC(=O)C(=O)Nc2ccc3c(c2)OCCO3)N2CCN(C)CC2)cc1 (stereo not given),7,10,-8,-7,-9,11
Nc1c(-c2cccc(Cl)c2)cnc2c(-c3ccccc3)cnn12,-100,21,-318,-302,-71,-20
Cc1cc(NC(=O)Nc2cccc([N+](=O)[O-])c2)no1,15,5,-39,-56,-6,9
COc1ccc(-c2n(Cc3ccccc3)c3ccccc3[n+]2Cc2ccccc2)cc1,51,48,19,48,80*,-32
COc1ccc(-c2cc3nc4n(c(=O)c3s2)CCCCC4)cc1,-10,-5,-195,-214,-57,-14
Cc1ccc(C(=O)NC(=C(Cl)Cl)S(=O)(=O)c2ccc(Cl)cc2)cc1,12,8,40,58*,-6,-12
O=C(COC(=O)C1CCN(c2ccc(C(F)(F)F)cn2)CC1)Nc1cc(F)ccc1F,-10,5,3,3,-13,1
CSc1ncnc2ncn(C)c12,-1,18,8,-2,-10,-29
O=C(c1cc(-c2ccco2)on1)N1CCN(C(c2ccccc2)c2ccccc2)CC1,24,27,7,15,75*,-26
O=C(Nc1ccc2c(c1)OCCO2)c1coc2ccccc2c1=O,50,25,17,3,73*,4
Cc1ccc(-n2c(SCC(=O)N/N=C/c3c(C)nn(-c4ccccc4)c3C)nc3ccccc3c2=O)cc1,9,24,1,39,-11,-4
COC(=O)c1c(NC(=O)c2ccc(C(=O)c3ccccc3)cc2)sc2c1CC(C)(C)NC2(C)C,-29,13,7,94*,.,-21
C/C(=N\OCc1ccc(C#N)cc1)c1ccccc1,-44,-21,-331,-284,-87,16
COc1ccc(CC(=O)Nc2ccc(-c3noc(-c4cc(OC)c(OC)c(OC)c4)n3)cc2)cc1,26,-6,3,12,18,-5
Cc1ccc(C)c(S(=O)(=O)N2CCN(Cc3ccc(O)c4ncccc34)CC2)c1,91*,-2,18,38,74*,-13
Cc1c(C(=O)N2CCN(Cc3ccc4c(c3)OCO4)CC2)sc2ncnc(N3CCN(c4ccccc4F)CC3)c12,36,-24,-20,58*,31,-18
CN(Cc1ccccc1C(F)(F)F)C(=O)C1CCC(=O)N(CC2CCCCC2)C1 (stereo not given),-2,-16,-79,-97,.,10
CCOC(=O)N/N=C(\C)c1ccc(OC(F)F)cc1OC(F)F,-25,2,4,2,-13,16
Cn1c(NCc2ccccc2)nc2c1c(=O)n(Cc1ccc(Br)cc1)c(=O)n2C,20,2,25,51*,9,0
CC1=NN(c2nc(-c3ccc(C)cc3)cs2)C(=O)C1N=Nc1ccccc1O (stereo not given),92*,-14,-32,18,69*,14
COc1ccc(-n2c(-c3ccc(Br)cc3)c[n+]3c2CCCCC3)cc1,89*,-16,10,1,49,-3
SMILES,Shn3 3UTR inh,CF NFkB block,HIF-2a inh,Peg3 promoter,TRPM1 prom inh,KKLEB cytotox
COc1ccc(Nc2ncc(C(=O)N3CCN(c4ccc(F)cc4)CC3)c3ccccc23)cc1,71,24,7,59*,9,-20
O=C(NCCCN1CCCC1=O)Nc1ccc([N+](=O)[O-])cc1,-20,12,-43,-26,-16,0
CCOC(=O)N=S(N)(=O)c1ccccc1 (stereo not given),-15,8,-5,7,0,-7
C[C@@H]1CN([C@H](C)CO)C(=O)CCCn2nncc2CO[C@@H]1CN(C)C(=O)Nc1ccc2c(c1)OCO2,3,-36,3,-22,.,1
COCCCNC(=O)/C(C#N)=C/c1cccc(NC(=O)c2ccccc2Cl)c1,-10,24,21,6,0,-21
O=C(OCCNc1nc(-c2ccccc2)nc2ccccc12)c1cccnc1,81,-7,11,21,-17,-6
CNCc1ccccc1Sc1cccc2ccccc12,44,-7,17,19,-1,2
COc1ccc(NC(=O)c2ccc(-c3ccc(-c4noc(C)n4)cc3C)cc2)cc1N1CCN(C)CC1,-17,12,-12,64*,?,-9
O=C(Nc1nc2c(Cl)cccc2s1)c1ccc([N+](=O)[O-])o1,6,-25,-154,-12,5,1
CCc1nc2ccc(C(=O)NCCCN(C)C)cn2c1N(C)CCCc1ccccc1,-19,8,0,53*,.,-10
COc1ccc(C(C)NCCC(c2ccc(OC(C)C)cc2)c2ccccc2OC)cc1 (stereo not given),69,-2,27,104*,92*,0
O=C1CCCC2=C1C(c1ccccc1)CC(=O)N2c1ccc(F)cc1F (stereo not given),-23,28,1,13,6,-2
CCCCCc1cc(=O)oc2c(C(CCN3CCCC(C)C3)c3cc(OC)c(OC)c(OC)c3)c(OC)cc(OC)c12 (stereo not given),39,17,11,101*,73*,-10
COc1ccc(NC(=O)c2cc(S(=O)(=O)N3CCCCC3)c[nH]2)cc1Cl,25,-43,13,36,.,-2
O=c1[nH]cnc2c1ncn2C1OC(CO)CC1F (stereo not given),-7,-7,10,-17,.,1
O=C(CNS(=O)(=O)c1ccc(Cl)c(C(F)(F)F)c1)NC1CCCCCC1,-19,-18,7,17,3,6
Cc1cc2nc(-c3ccc(SCC(=O)N4CCc5ccccc54)nc3)[nH]c2cc1C,-45,29,-211,114*,-20,-52*
COC(=O)c1cc(S(=O)(=O)NCCc2ccc(Cl)cc2)c[nH]1,24,51*,18,-330,.,-8
O=C(CSc1nc2ncc(Cl)cc2[nH]1)N1CCC(Cc2ccccc2)CC1,-11,10,-1,9,4,-12
CSc1ncc(C(=O)Nc2ccccc2)cn1,-1,-19,-49,-24,-16,7
COc1cc(OC)c(OC)cc1CNc1cc(C)ccc1OC,89*,1,-7,18,24,6
